# Pol kappa inh-1 – qHTS for Inhibitors of Polymerase Kappa | DNA polymerase kappa (Homo sapiens), Q9UBT6 | purified Pol kappa, fluorescent DNA synthesis assay, 10 min | Potency, µM (doses to about 107 µM), for the others: at the top dose activity, negative = inhibition, hits mostly inhibitors | actives 0.53% (n = 400,000) | AID 588579, 2011; also: % is scaled to controls: 0 for no effect and ±100 for the full control effect
#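 10 nM Pol kappa preincubated 15 min at room temperature with compounds, then reaction started with substrate at 50 nM final. Fluorescence read kinetically at 0 and 10 min; buffer-only wells served as negative control.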
# Pol beta inh – qHTS Assay for Inhibitors of DNA Polymerase Beta; AID 485314, 2010; Potency, µM (top dose mostly 114 µM), inactives show top-dose activity change, negative = inhibition, usual class: inhibitors; Pol beta primer extension/strand displacement, fluorescence kinetic; actives 1.3% (n = 340,000); also: % is scaled to controls: 0 for no effect and ±100 for the full control effect
#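 Curves were derived by four-parameter Hill fits of normalized qHTS data. The kinetic fluorescent primer-extension read was taken at 0 and 10 min after 50 nM substrate, following a 15 min room-temperature preincubation of 10 nM enzyme with compounds.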
# Pol eta inh-1 – qHTS for Inhibitors of Polymerase Eta | recombinant Pol eta, fluorescent DNA replication assay | Potency, µM (series often up to 114 µM), inactives show top-dose activity change, negative = inhibition, most hits filed as inhibitors | actives 1.2% (n = 390,000) | DNA polymerase eta (Homo sapiens), Q9Y253; also: % is scaled to controls: 0 for no effect and ±100 for the full control effect
#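 Pol eta (10 nM) was preincubated with compounds for 15 min at room temperature, after which fluorescent replication substrate (50 nM final) was added to start the reaction. Fluorescence was read kinetically at 0 and 10 min.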
# TDP1 inh – qHTS Assay for Inhibitors of Tyrosyl-DNA Phosphodiesterase (TDP1); Tyrosyl-DNA phosphodiesterase 1 (Homo sapiens), Q9NUW8; recombinant TDP1, AlphaScreen DNA substrate cleavage; Potency, µM (doses to about 130 µM), for inactives: top-dose activity change, negative = inhibition, usual class: inhibitors; actives 0.28% (n = 350,000); AID 485290, 2010; also: % is scaled to controls: 0 for no effect and ±100 for the full control effect; nearly all actives have a fitted effect of over 40% in size
#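 AlphaScreen read-out: signal falls as enzyme removes the 3' tyrosine-FITC from a 5'-biotinylated DNA oligo (15 nM, 5 min, RT). Enzyme was E. coli-made recombinant Tdp1 at 1 nM, exposed to compound for 15 min beforehand; beads 10 ug/ml, 10 min.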
# POLI inh – qHTS for Inhibitors of Polymerase Iota; DNA polymerase iota (Homo sapiens), Q9UNA4; Pol iota fluorescent replication assay, 10 min; Potency, µM (titrated, usually from 115 µM), inactives show at the highest dose activity, negative = inhibition, actives largely listed as inhibitors; actives 1% (n = 390,000)
#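 Pol iota at 10 nM preincubated 15 min with compounds at room temperature; reaction started with fluorescent substrate, 50 nM final. Fluorescence read kinetically at 0 and 10 min; buffer-only wells as negative control.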
# Pol kappa inh-2 – qHTS for Inhibitors of Polymerase Kappa: Confirmatory Assay for Cherry-picked Compounds; shares compounds with Pol eta inh-1; purified Pol-kappa, fluorescent strand-displacement substrate; Potency, µM, actives largely listed as inhibitors; actives 76% (n = 920); AID 720501, 2013
# Pol eta inh-2 – qHTS for Inhibitors of Polymerase Eta: Confirmatory Assay for Cherry-picked Compounds; AID 720502, 2013; Potency, µM, hits mostly inhibitors; shares compounds with Pol eta inh-1; Pol eta primer extension, TAMRA/BHQ fluorescence, 10 min; actives 64% (n = 2,600)
# * marks the source's active call; other numbers are inactive results; ? = inconclusive; nt = no result given; [ ] = dose if it differs, or a comment. Compounds with a hit are over-represented: about 2.4% of the library has one in this group of screens. Calls follow the shape of the dose curve; as a rule, active = well fitted curve in the direction sought with a large enough effect; inconclusive = small, poorly fitted or top-dose-only effect, or another doubt; inactive = no such curve, though single readings can be large; an effect the other way counts as inactive or inconclusive. Potency is read from the fitted curve at half-maximal effect.
SMILES,Pol kappa inh-1,Pol beta inh,Pol eta inh-1,TDP1 inh,POLI inh,Pol eta inh-2,others
COc1ccc(-n2c(C)cc(/C=C/c3nc(O)c([N+](=O)[O-])c(=O)[nH]3)c2C)cc1,50.1µM*,-4.6%,20µM*,?,?,?,
COc1ccc(NC(=O)c2ccco2)cc1NC(=O)c1cc(Cl)ccc1OC,-1.0%,?,89.1µM*,-5.3%,-17.2%,nt,Pol kappa inh-2=42.3*
O=S1(=O)N=C(Oc2cccc(C(F)(F)F)c2)c2ccccc21,nt,nt,nt,1.7%,nt,nt,
COc1ccc2cc(C(=O)NCc3ccccc3)c(=Nc3ccc(C(=O)O)cc3)oc2c1,-7.0%,1.2%,31.6µM*,0.0%,11.7%,?,
COc1cc(/C=C(\C#N)c2nc3ccc(C)cc3[nH]2)cc([N+](=O)[O-])c1O,-41.5%,44.7µM*,22.4µM*,9.4%,?,75.7*,Pol kappa inh-2=23.8*
O=C(N/N=C1/C(=O)c2cccc3cccc1c23)c1ccc(Cl)cc1,-41.7%,?,8.91µM*,nt,49.2%,?,
CSc1nsc(SCC(=O)Nc2ccc(NC(C)=O)cc2)n1,-10.2%,36.9%,-25.6%,2.0%,45.5%,nt,
COc1ccc2oc(C(=O)Nc3ccc(N4CCOCC4)cc3)c(C)c2c1,?,nt,12.6µM*,-0.2%[0.505 µM],?,37.9*,
COc1ccc(Cl)cc1NC(=O)COC(=O)CC(C)(C)CC1=NS(=O)(=O)c2ccccc2N1,-8.7%[60.1 µM],14.6%,-16.9%,2.5%,-3.2%,nt,
CC(C)(C)n1ncc2c(=O)n(Cc3cc(F)c(F)cc3Cl)cnc21,7.6%,nt,nt,nt,9.3%,nt,
CCOc1ccc(C(=O)c2cn(CC(=O)Nc3cccc(OC)c3)c3cc4c(cc3c2=O)OCCO4)cc1,3.3%,34.4%,-15.5%,9.0%,33.6%,nt,
O=C(NNC(=O)c1ccc(NC(=O)c2ccccc2)cc1)c1ccc(F)cc1,-12.0%,?,-14.8%,nt,?,nt,
O=C(CSc1nc2ccsc2c(=O)n1NC(=O)c1ccccc1)NCc1ccco1,79.4µM*,?,44.7µM*,2.9%,50.1µM*,?,
COc1ccc(CN(Cc2ccco2)C(=O)c2ccccc2F)cc1,-7.4%,7.5%,-17.4%,9.3%,13.7%,nt,
O=C(Cn1c(=O)n(Cc2ccc(C(=O)NCc3ccc4c(c3)OCO4)cc2)c(=O)c2ccccc21)Nc1ccc(F)cc1F,-4.0%,10µM*,79.4µM*,25.1µM*,?,nt,Pol kappa inh-2=?
O=C(c1ccco1)N1C2C=CC(C2)C1(C(F)(F)F)C(F)(F)F (stereo not drawn),-18.1%,-24.3%,35.5µM*,nt,?,?,
Cc1c(C)c2c(C)nn(-c3ccccc3)c2[nH]c1=O,-7.0%,14.2%,-17.6%,0.5%,27.4%,nt,
CC(C)C(C(=O)O)N1C(=O)/C(=C/c2cccn2C)SC1=S (stereo not drawn),-5.8%,22.7%,-22.3%,4.2%,137.8%,nt,
CC[C@H](C)[C@H](NC(=O)[C@H](CCC(=O)O)NC(=O)[C@@H](N)CO)C(=O)N[C@@H](CCC(N)=O)C(=O)N[C@@H](CC(C)C)C(=O)N[C@@H](CCSC)C(=O)N[C@@H](Cc1cnc[nH]1)C(=O)N[C@@H](CC(N)=O)C(=O)N[C@@H](CC(C)C)C(=O)NCC(=O)N[C@@H](CCCCN)C(=O)N[C@@H](Cc1cnc[nH]1)C(=O)N[C@@H](CC(C)C)C(=O)N[C@@H](CC(N)=O)C(=O)N[C@@H](CO)C(=O)N[C@@H](CCSC)C(=O)N[C@@H](CCC(=O)O)C(=O)N[C@@H](CCCNC(=N)N)C(=O)N[C@H](C(=O)N[C@@H](CCC(=O)O)C(=O)N[C@@H](Cc1c[nH]c2ccccc12)C(=O)N[C@@H](CC(C)C)C(=O)N[C@@H](CCCNC(=N)N)C(=O)N[C@@H](CCCCN)C(=O)N[C@@H](CCCCN)C(=O)N[C@@H](CC(C)C)C(=O)N[C@@H](CCC(N)=O)C(=O)N[C@@H](CC(=O)O)C(=O)N[C@H](C(=O)N[C@@H](Cc1cnc[nH]1)C(=O)N[C@@H](CC(N)=O)C(=O)N[C@@H](Cc1ccccc1)C(=O)O)C(C)C)C(C)C,12.1%[60.1 µM],nt,nt,12.1%,nt,nt,
CCOC(=O)c1c(NS(=O)(=O)c2ccc(Br)cc2)sc2c1CCC2,79.4µM*,nt,20µM*,nt,11.2µM*,?,
O=C(O)c1ccc(Nc2ncc([N+](=O)[O-])cc2[N+](=O)[O-])cc1,-29.2%,25.3%,31.6µM*,nt,?,67.5*,
O=C(NCCCCc1ccccc1)c1nn(-c2ccccc2)nc1CO,-5.1%,25.0%,-16.6%,-7.0%,17.2%,nt,

# High-throughput results (PubChem BioAssay)
